Source: PubChem BioAssay AID2685 (National Center for Advancing Translational Sciences (NCATS), 2010)
Hit rate of the full screen: of about 320,000 compounds, about 2,100 (0.66%) were called active. Another 53% or so got no clear call; they are omitted. The call rests on the fitted dose curve; in most records, active means well fitted inhibition curve with a large enough effect in the signal ratio, with a control signal flat (not every such curve was filed as active); inconclusive means small, poorly fitted or top-dose-only effect, or effect the other way, or a change in a side signal; inactive means flat fitted curve, though single readings scatter; the % refers to the signal ratio. Many of the other results were omitted from the sample, so actives are more common in it than they were.

test: qHTS Assay for Lipid Storage Modulators in Drosophila S3 Cells; conditions: BODIPY lipid droplet fluorescence, 18-24 h, cells fed with added oleic acid; cell number change: measured here: cell count max response; series mostly up to 46.1 µM; lipid storage change, negative = inhibition: at the top concentration;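 on cell number change: cells counted by Cell Tracker Red CMTPX staining in the red channel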; on lipid storage change, negative = inhibition: on the % scale 0 is the no-effect control and ±100 the full control effect
How it was run: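 Drosophila S3 cells got compounds at several concentrations plus oleic acid (400 uM solution). Laser-scanning cytometry with 488 nm excitation read lipid droplets at 500-530 nm and cells at 575-640 nm. Percent activity was relative to 20 uM Triacsin C.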
Potency means the concentration at half of the fitted maximal effect.

SMILES | lipid storage change, negative = inhibition | cell number change [%] | Potency | outcome
Cc1ccc(S(=O)(=O)N2CCOC2CNC(=O)C(=O)NCCc2c[nH]c3ccccc23)cc1 (stereo unspecified) | 6.05% [at 9.22 µM] (inactive) | 24.7 | – | –
CC(=O)Nc1ccc(S(=O)(=O)N2CCCN(S(=O)(=O)c3ccc(NC(C)=O)cc3)CC2)cc1 | 10.4% (inactive) | -11.8 | – | –
COc1cc(/C=C/C(=O)OCC(=O)N(C)C2CCS(=O)(=O)C2)ccc1OC(F)F (stereo unspecified) | -10.5% (inactive) | 9.45 | – | –
O=[N+]([O-])c1ccc(Cl)c(/C=N/N2CCN(Cc3ccccc3)CC2)c1 | 12.3% (inactive) | -3.29 | – | –
CCn1c(CSCc2ccc(F)cc2)nnc1SCC(=O)NCc1ccccc1 | – | – | – | inactive
C/C(Cl)=C\Cn1c(NCCc2ccccc2)nc2c1c(=O)n(C)c(=O)n2C | – | -18.8 | 6.51 µM (active) | –
Cc1ccc(-c2cc(C(F)F)n3ncc(C(=O)N4CCc5ccccc5C4)c3n2)cc1 | 8.24% (inactive) | 3.7 | – | –
COc1ccc(CCNC(=O)c2cc3c(=O)n4ccccc4nc3n(Cc3ccco3)c2=N)cc1OC | – | -20.4 | – | inactive
COc1ccc(CCNC(=O)C2CC3Cn4c(nc5ccccc54)C3N2C)cc1 (stereo unspecified) | 6.16% (inactive) | -10.7 | – | –
CCOC(=O)C1(Cc2cccc(Cl)c2)CCCN(C(=O)c2cn[nH]c2)C1 (stereo unspecified) | -0.385% (inactive) | -11.4 | – | –
c1coc(C2Nc3cccc4cccc(c34)N2)c1 | – | -0.664 | – | inactive
O=C(CSc1n[nH]c(-c2cc(Cl)ccc2Cl)n1)NCCN1C(=O)CSC1=O | – | -24.6 | 18.4 µM (active) | –
O=C(CCN1CCCC1)Nc1cccc(Br)c1 | 8.6% (inactive) | -0.144 | – | –
CCOc1ccc(-n2c(N)c(C(=O)NCc3ccco3)sc2=S)cc1 | -2.67% (inactive) | 1.94 | – | –
CC(C)(C)c1cc(C(=O)NNc2cc(C(F)(F)F)ccc2Cl)n(Cc2ccccc2)n1 | – | -27.1 | 25.9 µM (active) | –
COc1ccc(NC(=O)c2ccc(NCCCN3CCOCC3)c([N+](=O)[O-])c2)cc1 | – | 0.55 | – | inactive
CCCNc1c(NS(=O)(=O)c2ccc(Br)cc2)c(=O)oc2ccccc12 | – | -47.1 | – | inactive
CCOC(=O)COc1ccccc1C(=O)c1cnn(-c2ccccc2)c1 | 8.31% (inactive) | 3.88 | – | –
Cc1c(C(=O)NCCCN2CCOCC2)oc2ccc(S(=O)(=O)N3CCOCC3)cc12 | 10% (inactive) | 20.6 | – | –
N#Cc1nc(-c2cccc3ccccc23)oc1NCC#CCOC(=O)c1cccs1 | – | -10.2 | 14.6 µM (active) | –
COc1ccc(-n2cccc2/C=C2\C(=N)N3N=C(c4ccco4)SC3=NC2=O)cc1 | -14.1% (inactive) | -5.47 | – | –
O=C1/C(=C\c2cccnc2)CCc2ccccc21 | 5.43% (inactive) | -16.3 | – | –
CCN1C(=O)[C@H]2[C@@H](c3ccc(-c4ccc5c(c4)OCO5)cc3)N3CCC[C@@]3(C(=O)OC)[C@H]2C1=O | 13.4% (inactive) | -27.4 | – | –
Cc1ccc2nc(-c3ccccc3)c(-c3ccccc3)nc2c1 | 21.7% (inactive) | 8.82 | – | –
CCc1cccc(NC(=O)c2ccc3c(=O)n4c(nc3c2)CCCCC4)c1 | 5.18% (inactive) | -2.31 | – | –

SMILES | lipid storage change, negative = inhibition | cell number change [%] | Potency | outcome
CCN(CC)C(=O)Cn1cc(S(=O)(=O)Cc2cccc([N+](=O)[O-])c2)c2ccccc21 | 1.45% (inactive) | 0.298 | – | –
O=C(COC(=O)COc1ccc2c(c1)CCC2)Nc1ccccc1 | 3.22% (inactive) | -5.42 | – | –
COC(CCN(C)C)(c1ccccc1)c1ccccc1 | – | -3.67 | 0.184 µM (active) | –
O=C(Cc1ccc([N+](=O)[O-])cc1)NC(C(=O)O)C(O)c1cccc([N+](=O)[O-])c1 (stereo unspecified) | 19.1% (inactive) | -5.25 | – | –
COc1ccc(-c2cc(CNC(C)=O)on2)cc1 | 10.5% (inactive) | 0.804 | – | –
Cn1c(=O)[nH]c(=O)c2c1nc(Br)n2C/C=N/NC(N)=S | -24.6% (inactive) | -9.55 | – | –
COc1ccc(C2CC(C(F)(F)F)n3nc(C(=O)O)cc3N2)cc1OC (stereo unspecified) | -2.01% (inactive) | 20.6 | – | –
CCC(C(=O)NCc1ccco1)N(C(=O)CNS(=O)(=O)c1ccc(C)cc1)c1ccccc1F (stereo unspecified) | – | 11.8 | 1.16 µM (active) | –
C=CCOc1ccc(-c2nc3c(c(=O)[nH]c(=O)n3CCC)n2CCCC)cc1 | – | 22.5 | 2.91 µM (active) | –
CSc1ccc(-c2nc(CSCC(=O)NCCCN3CCCC3=O)c(C)o2)cc1 | – | – | 1.84 µM (active) | –
Cc1cc(Nc2ccc(Cl)cc2)nc(-c2ccccc2O)n1 | – | 25.5 | – | inactive
CCOc1ccccc1N=C1SC(CC(=O)Nc2ccc(OC)cc2OC)C(=O)N1CCC1=CCCCC1 (stereo unspecified) | – | -18.8 | 25.9 µM (active) | –
COc1ccccc1N1CCN(C(=O)c2ccc(S(=O)(=O)N3CCCCCC3)cc2)CC1 | -13% (inactive) | -9.51 | – | –
O=C(Nc1ccc(Cl)c(Cl)c1)OCCNC(=O)c1ccncc1 | 6.78% (inactive) | 19.3 | – | –
COc1ccccc1Cn1c(C)nc2ccccc21 | 10.5% (inactive) | 10.6 | – | –
c1ccc(-c2cn(C[C@H]3CC[C@@H]([C@@H]4CC[C@H](Cn5cc(-c6ccccc6)nn5)O4)O3)nn2)cc1 | -0.0556% (inactive) | -7.49 | – | –
COc1ccc(S(=O)(=O)N2CCCC(C(=O)N3CCOCC3)C2)cc1C (stereo unspecified) | – | 17.1 | – | inactive
O=Cc1c(N2CCN(c3ccccc3)CC2)nc2ccccn2c1=O | 4.25% (inactive) | 2.17 | – | –
CC(=O)c1c(COC(=O)c2ccc(Cl)cc2)nc2ccccc2[n+]1[O-] | 0.115% (inactive) | 15.2 | – | –
COCCSc1nnc(NC(=O)C(C)(C)C)s1 | 13.4% (inactive) | -0.0656 | – | –
CCOC(=O)N=S(N)(=O)c1ccc(Cl)cc1 (stereo unspecified) | -21% (inactive) | -0.647 | – | –
O=C(COC(=O)CCc1c[nH]c2ccccc12)Nc1cc([N+](=O)[O-])ccc1Cl | 9.58% (inactive) | 17.2 | – | –
O=C(O)CN1C(=O)C(=O)N(Cc2ccccc2F)C1=O | 17% (inactive) | 9.39 | – | –
Cc1ccc(C)c(NC(=O)c2cc[n+](C)cc2)c1 | – | -24.7 | – | inactive
